Sampled rows, rich in hits. Any-hit rate of the full collection: about 1.2%.
RGS7-Gao: modulates binding of RGS7 to human Galphao. P09471. Multiplexed bead flow cytometry; actives lie on both sides. binding response (% of control), % at 10 µM. 220,000 tested, 0.35% active; in the data active means binding response below about 49% or above about 150%; inconclusive means no clear call, values can overlap the other calls; inactive means in between;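 further: fluorescent Galphao held in activated GDP-AlF4 state binding bead-coupled RGS7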
Target sequence (P09471 whole entry, looked up): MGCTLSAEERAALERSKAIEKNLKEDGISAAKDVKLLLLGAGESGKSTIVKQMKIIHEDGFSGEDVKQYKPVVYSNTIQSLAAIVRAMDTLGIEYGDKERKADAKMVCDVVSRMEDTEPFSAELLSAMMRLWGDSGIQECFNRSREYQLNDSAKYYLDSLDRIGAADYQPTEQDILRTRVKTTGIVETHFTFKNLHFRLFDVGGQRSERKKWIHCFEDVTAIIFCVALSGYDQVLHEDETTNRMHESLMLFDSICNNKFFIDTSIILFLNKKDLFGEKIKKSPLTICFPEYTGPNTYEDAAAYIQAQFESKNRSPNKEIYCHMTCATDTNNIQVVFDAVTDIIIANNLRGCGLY
GSH bead fluor: GSH bead compound fluorescence profile; GSH beads flow cytometry, compound fluorescence 488/530 nm; active compounds read high; fluorescence (KMESF) at 10 µM; 190,000 tested, 0.25% active; AID 1776; in the data active means fluorescence above about 89;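 further: glutathione beads carrying GST-tagged Bcl family fusion proteins plus one bare bead set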
RGS16-Gao: modulates binding between human RGS16 and Galphao; bead-based flow cytometry RGS16-Galphao binding, fluorescence; actives lie on both sides; 220,000 tested, 0.38% active; AID 1441; binding response (% of control), % at 10 µM;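 further: Galphao activated by GDP with aluminum fluoride before binding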
Target sequence (O15492 whole entry, looked up): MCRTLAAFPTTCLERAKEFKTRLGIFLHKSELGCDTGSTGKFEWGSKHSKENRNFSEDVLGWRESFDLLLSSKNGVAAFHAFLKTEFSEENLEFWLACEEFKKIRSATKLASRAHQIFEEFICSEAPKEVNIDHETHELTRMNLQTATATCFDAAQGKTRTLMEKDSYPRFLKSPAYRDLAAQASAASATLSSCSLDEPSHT
Target sequence (P09471 whole entry, looked up): as the sequence (P09471 whole entry, looked up) above
RGS4-Gao reg: human RGS4-Galphao interaction regulation | Multiplexed bead flow cytometry, RGS4-Galphao binding; actives lie on both sides | binding response (% of control), % at 10 µM | 220,000 tested, 0.33% active | AID 1415; in the data active means binding response below about 49% or above about 150%; inactive means in between;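 further: fluorescent Galphao activated with aluminum fluoride binding bead-coupled RGS4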
Avidin bead fluor: compound fluoresces at 488/530 nm on avidin beads; AID 1775; 220,000 tested, 0.38% active; fluorescence (KMESF) at 10 µM; compound fluorescence 488/530 nm, flow cytometry; active compounds read high; in the data active means fluorescence above about 47
RGS8-Gao reg: modulates binding of RGS8 to human Galphao. P09471. multiplexed bead flow cytometry; actives lie on both sides. response (percent of control binding), % at 10 µM. 220,000 tested, 0.34% active. AID 1423; in the data active means response below about 60% or above about 140%; inactive means in between;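 further: Galphao activated as the GDP aluminium fluoride complex binding bead-coupled RGS8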
RGS4-Gao HTS: RGS4-Galphao interaction regulator (human). shares compounds with RGS16-Gao. multiplexed bead flow cytometry, RGS–Galpha-o binding. RGS4–Galpha-o binding response, % at 10 µM. 1,600 tested, 99% active;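 further: fluorescently labeled Galpha-o bound to GDP with aluminium fluoride binding biotinylated RGS beads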
Biotin-avidin: biotin-avidin bead binding disruption counter-screen; shares compounds with RGS16-Gao; streptavidin beads, fluorescein-biotin binding, flow cytometry; inhibition, % at 10 µM; 1,700 tested, under 10 active; AID 1783;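 active means inhibition above 50%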;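 further: median green fluorescence of gated singlet beads compared with DMSO control wells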
RGS8-Gao single: confirmation of regulators of human RGS8-Galphao interaction; AID 1836; bead-based flow cytometry RGS8-Galphao binding, fluorescence; actives lie on both sides; shares compounds with RGS16-Gao; 1,700 tested, 3% active; binding response (% of control), % at 10 µM; in the data active means binding response below about 72% or above about 130%; inactive means in between;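 further: Galphao activated as GDP AlF4 complex before binding bead RGS8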
RGS7-Gao single: RGS7-Galphao interaction regulation, single point confirmation. shares compounds with RGS16-Gao. bead-based flow cytometry RGS7-Galphao binding; actives lie on both sides. response (percent of control binding), % at 10 µM. 1,700 tested, 7.8% active. AID 1837; in the data active means response below about 75% or above about 130%; inactive means in between;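 further: fluorescent Galphao activated with GDP and aluminum fluoride binding bead-coupled RGS7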
RGS16-Gao conf: RGS16-Galphao interaction regulation, single point confirmation | shares compounds with RGS16-Gao | bead-based flow cytometry, RGS16-Galphao binding; actives lie on both sides | response (% of control binding), % at 10 µM | 1,700 tested, 4% active | AID 1838; in the data active means response below about 74% or above about 130%; inactive means in between;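 further: Galphao activated as the GDP aluminium fluoride complex binding bead-coupled RGS16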
RGS4-Gao single: confirmation of regulators of human RGS4-Galphao interaction | shares compounds with RGS16-Gao | 1,700 tested, 4% active | RGS4-Galphao binding, multiplexed bead flow cytometry; actives lie on both sides | AID 1840 | binding response (% of control), % at 10 µM; in the data active means binding response below about 74% or above about 130%; inactive means in between
RGS19-Gao single: confirmation of regulators of human RGS19-Galphao interaction; shares compounds with RGS16-Gao; bead-based flow cytometry RGS19-Galphao binding; actives lie on both sides; response (percent of control binding), % at 10 µM; 1,700 tested, 5% active; in the data active means response below about 50% or above about 160%; inactive means in between
A number is an active result; - = inactive; ? = inconclusive; . = not tested or not shown; [ ] = another dose, or the depositor's remark. Unless noted, how the calls were made is not given here.

SMILES	RGS7-Gao	GSH bead fluor	RGS16-Gao	RGS4-Gao reg	Avidin bead fluor	RGS8-Gao reg	Biotin-avidin	RGS8-Gao single	RGS7-Gao single	RGS16-Gao conf	RGS4-Gao single	RGS19-Gao single	others
CCCc1ccc(NS(=O)(=O)c2c(C)oc(C)c2C(=O)OC)cc1	?	.	-	-	-	-	.	.	.	.	.	.
COc1ccc(/C=C2\SC(=NCc3ccccc3)N(Cc3ccccc3)C2=O)cc1OC	-	-	-	-	-	-	.	.	.	.	.	.
Nc1nc(SCC(=O)N2CCOCC2)n[nH]1	189[activator]	-	-	-	-	-	-	-	-	-	-	-	RGS4-Gao HTS=129
Cc1ccc(N(CC(=O)N2CCN(C3CCCCC3)CC2)S(=O)(=O)c2cccnc2)cc1	-	-	259.8[activator]	-	-	-	.	.	.	.	.	.	RGS4-Gao HTS=109.0
c1coc(CNC2CCCCC2)c1	-	-	-	-	-	-	.	.	.	.	.	.
Cc1ccc(NC(=O)Cn2sc3nc(C)cc(C)c3c2=O)c(Cl)c1	?	.	16	-	-	-	-	65	-	22	-	18	RGS4-Gao HTS=88
Cc1ccc(CS/C(Nc2ccccc2C)=C(\C#N)C(=O)NCc2ccco2)c(C)c1	-	-	-	-	-	-	.	.	.	.	.	.
CCN(CC)c1ccc(NC(=O)c2ccco2)c(C)c1	-	-	-	-	-	-	.	.	.	.	.	.
Cc1ccc(S(=O)(=O)Nc2c(C)nn(C)c2C)cc1	-	-	-95	-	-	-	-	-	-	-	-	-	RGS4-Gao HTS=66
CCOc1ccc2c(c1)n(CO)c(=S)n2CO	176[activator]	-	-	-	104	-	-	-	-	-	-	-	RGS4-Gao HTS=112
CN(C)S(=O)(=O)c1ccc2[nH]cc(/C=C/c3nc4ccccc4c(=O)n3-c3ccccc3)c2c1	-	-	-	-	-	-	.	.	.	.	.	.
CNC(=O)C(=O)NCCCN1CCOCC1	-	-	-	-	-	-	.	.	.	.	.	.
CN=c1scc(C)n1/N=C/c1ccc(O)c(O)c1O	-	-	-	-	-	47.9	-	70.8	56.6	64.3	-	28.7	RGS4-Gao HTS=64.0
O=c1cc(-c2ccccc2Cl)oc2ccc([N+](=O)[O-])c(O)c12	-	-	-	-	-	-	.	.	.	.	.	.
O=C(Cn1cnc2ccccc2c1=O)N1CCc2ccccc2C1	-	-	-	-	-	-	.	.	.	.	.	.
O=C(CSc1nnc(SCc2ccccc2)s1)N/N=C/c1c(Cl)cccc1Cl	-	-	-	-	-	-	.	.	.	.	.	.
CCN(c1ccc(N=Cc2c(O)n(Cc3ccc(OC)cc3)c(=O)c3ccccc23)cc1)C(C)C	162.5[activator]	155	-	-	-	-	-	-	309.2[activator]	193.7[activator]	220.6[activator]	472.9[activator]	RGS4-Gao HTS=123.6
COCc1nnc(NC(=O)c2ccc(NC(C)=O)cc2)s1	-	-	-	46	-	-	-	-	-	-	-	-
O=C(NCC(=O)N(CC1CCCO1)C(C(=O)NC1CCCCC1)c1ccc(F)cc1)c1ccco1 (stereo not drawn)	237[activator]	-	-	165[activator]	175	-	-	-	-	-	-	-
Cc1cc(C)c2c(=O)n(CC(=O)Nc3cccc(F)c3)sc2n1	?	.	17	-	-	-	-	67	-	17	-	24	RGS4-Gao HTS=83
O=C1NC(N2CCOCC2)=N/C1=C/c1ccc2c(c1)OCO2	-	-	-	-	-	-	.	.	.	.	.	.
COC(=O)c1cc(NC(=O)c2cccc(C(F)(F)F)c2)c(=O)oc1C	?	-	-	-	-	-	.	.	.	.	.	.
OC(CN1CCCCC1)Cn1c(C(F)(F)F)nc2ccccc21 (stereo not drawn)	-	-	-	-	-	-	.	.	.	.	.	.
S=c1[nH]nc(-c2ccccc2)n1/N=C/C=C/c1ccco1	-	-	-0.4	-	-	-	-	-	-	-	-	-	RGS4-Gao HTS=89.8
COc1ccc(-n2c3c(cc(C(=O)NNc4ccccc4C)c2=O)C(=O)CC(C)(C)C3)cc1	-	-	-	-	-	-	.	.	.	.	.	.
SMILES	RGS7-Gao	GSH bead fluor	RGS16-Gao	RGS4-Gao reg	Avidin bead fluor	RGS8-Gao reg	Biotin-avidin	RGS8-Gao single	RGS7-Gao single	RGS16-Gao conf	RGS4-Gao single	RGS19-Gao single	others
CCN(CC)S(=O)(=O)c1ccc(NC=C(C#N)C#N)cc1	?	.	-	-	-	-	.	.	.	.	.	.
Cc1nc2ccccc2nc1OCC(=O)Nc1cc(C(F)(F)F)ccc1N1CCOCC1	-	-	-	-	-	-	.	.	.	.	.	.
Cc1ccc(C)c(NC(=O)c2ccccc2NS(=O)(=O)c2cc([N+](=O)[O-])ccc2C)c1	-	-	188[activator]	-	-	-	.	.	.	.	.	.	RGS4-Gao HTS=104
CCCc1ccc(C(=O)NC(=O)c2ccccc2O)cc1	?	.	-	33	-	53	-	-	-	-	-	-
COC(=O)c1ccc(Oc2ccc3nncn3n2)cc1	-	-	-	-	-	-	.	.	.	.	.	.
Cc1ccc(-n2c(C)nn(Cc3ccc([N+](=O)[O-])cc3)c2=O)cc1	?	-	-	-	-	-	.	.	.	.	.	.
CC1(C)Cc2cccc(OCC(=O)Nc3cc(C(F)(F)F)ccc3N3CCOCC3)c2O1	226[activator]	-	-	-	141	-	-	-	-	-	-	-	RGS4-Gao HTS=118
CC(=O)c1cccc(NC(=O)COC(=O)C2=COCCO2)c1	-	-	-	-	-	-	.	.	.	.	.	.
COc1cccc(OC)c1OCCCN1CCOCC1	-	-	-	-	-	-	.	.	.	.	.	.
CCc1cccc(CC)c1NC(=O)CN1C2CCCC1CC(NC(=O)Nc1cccc(OC)c1)C2 (stereo not drawn)	-	-	-	-	-	-	.	.	.	.	.	.
CCOC(=O)C1=C(C)OC(N)=C(C(=O)OCC)C1c1cccnc1 (stereo not drawn)	-	-	-	-	-	-	.	.	.	.	.	.
Cc1cc(C)cc(Nc2cnn(C34CC5CC(CC(CC(=O)O)(C5)C3)C4)c(=O)c2Cl)c1	.	-	.	-	.	.	-	-	-	-	-	-
CCCc1cc(=O)[nH]c(SCC(=O)Nc2ccc3c(c2)CCC3)n1	-	-	-	-	-	-	.	.	.	.	.	.
Nc1ccc(-c2ccc(N)cc2C(F)(F)F)c(C(F)(F)F)c1	204[activator]	-	-	-	123	-	-	-	-	-	-	-	RGS4-Gao HTS=118
C/C(=N\N=C(N)N)c1ccc(C)c(C)c1	?	.	-	-	-	-	.	.	.	.	.	.
O=C(CN1CCN(Cc2ccc(Cl)cc2)C1=O)NCCCN1CCN(c2ccc(F)cc2)CC1	-	-	-	-	-	-	.	.	.	.	.	.
